PubChem BioAssay (NCATS)
Results filed as inconclusive are left out. Calls come from the whole dose curve; as a rule, active = well fitted curve in either direction with a large enough effect (not every such curve was filed as active); inconclusive = small, poorly fitted or top-dose-only effect, or another doubt; inactive = flat fitted curve, though single readings scatter.

Assay: AP1 Signaling Pathway (AID 357);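 note: ME-180 reporter cells stimulated with EGF at its EC50 level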
Conditions: ME-180 AP-1-bla reporter, EGF-induced, beta-lactamase ratio, 5 h; at 17.2 µM (top of the series) unless noted
Outline: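 First, ME-180 AP-1-bla cells were cultured overnight at 37 °C in low-serum Opti-MEM. Next, titrated compounds with EC50 EGF were incubated 5 hours. Finally, CCF4 was added for 2.5 hours and the 460/530 nm ratio recorded.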
% is set by controls: 0 for no effect and ±100 for the full control effect.

Activity change, negative = inhibition, inactive:
O=C(c1cccs1)N1CCC(N2CCN(c3ccccc3)CC2)CC1 9.88%
Cc1nc2c(c(=O)n1CC1CCCO1)c1nc3ccccc3nc1n2Cc1ccc2c(c1)OCO2 (stereo not given) 1.65%
O=c1[nH]c(=O)n(Cc2ccco2)c2c1C(C(F)(F)F)(C(F)(F)F)N=C(c1ccco1)N2 3.52%
CSC1=Nc2sc3c(c2C2=NCCN12)CC(C)(C)OC3 26%
Cc1ccc(-n2c(=O)c3c4c(sc3n3c(C)nnc23)COC(C(C)C)C4)cc1 (stereo not given) -7.34%
CC1CCN(c2[nH]c(=S)c(C#N)c3c2CCCC3)CC1 10.9%
CCCCc1c(O)nc(SCCN(C)C)n(-c2ccccc2)c1=O 10%
O=C1C=C(N2CCN(C3=CC(=O)CCC3)CC2)CCC1 20.4%
COC(=O)c1ccc(Oc2nc3ccccc3n3c(C)nnc23)cc1 13%
COCCCNC(=O)c1c(N)n(/N=C/c2ccccn2)c2nc3ccccc3nc12 -25.1%
CCCCOc1ccc(C(=O)OC2CC(C)N(C)CC2C)cc1 (stereo not given) 5.59%
COc1cccc(-c2nc(N3CCC(C)CC3)c3ccccc3n2)c1O 16.6%
C=CCn1c(=S)[nH]c2nc3c(cc2c1=O)CCCC3 -14.7%
CCSc1nc2sc3c(c2c2nnc(SCC(=O)NCc4ccco4)n12)CCCC3 -11.8%
COc1ccc(N2CCN(c3oc(COc4ccc(Cl)cc4)nc3C#N)CC2)cc1 -27.6%
COC(=O)CN(c1nc(C)c(Cl)c(OC)n1)S(=O)(=O)c1ccc(C)cc1 6.71%
COc1ccc(CN(C#N)c2nc(SC)nc(N(C)C)n2)cc1 -3.69%
Cc1nc(-c2cn[nH]c2)c2cc(C)oc2n1 -1.95%
C[C@]12CC[C@@H]3c4ccc(O)cc4C(=O)C[C@H]3[C@@H]1CC[C@@H]2O 0.317%
O=c1c2ccccc2[nH]c(=S)n1CCN1CCC(=C(c2ccc(F)cc2)c2ccc(F)cc2)CC1 10.4%
CC1(C)Cc2nc(NCCCO)c(C#N)cc2CO1 -6.96%
CCOC(=O)c1[nH]c2cc(OC)c(OC)cc2c1NC(=O)C(C)N1CCN(Cc2ccccc2)CC1 (stereo not given) -21.5%
CC(C)C(=O)N1CCN(c2nc(-c3ccccc3)c3c(c2C#N)CCCC3)CC1 -14.8%
CCN1CC2=C(OC(N)=C(C#N)C2c2ccccc2)/C(=C\c2ccccc2)C1 (stereo not given) -16.4%
CCOP(=O)(c1ccccc1)c1nc(-c2ccccc2C)oc1N1CCCCC1 (stereo not given) -1.96%
N#Cc1c(SCC(N)=O)nsc1SCc1ccc(Cl)cc1 -15.5%
O=c1c2c3c(sc2n2cnnc2n1Cc1ccccc1)CN(Cc1ccccc1)CC3 0.127%
O=C(Nc1nc(NC(=O)c2ccco2)n(-c2ccccc2)n1)c1ccccc1 -13.5%
COc1cccc(NC(=O)C2CC(=O)n3cnnc3S2)c1 (stereo not given) -17.5%
C=CCSc1nnc2n(-c3ccccc3OC)c(=O)c3c4c(sc3n12)CCC4 7%
N#CC1=C(N)N(c2ccccc2)C(c2ccccc2)C1(C#N)C#N (stereo not given) -27.2%
Cc1ccc(OCC(=O)N2CCC(N3CCCCCC3)CC2)cc1 3.92%
CC(C)CNC(=O)c1c(N)n(/N=C/c2ccccn2)c2nc3ccccc3nc12 14.9%
CCC1CCCCN1c1nc(-c2cccc(OC)c2O)nc2ccccc12 (stereo not given) -8.8%
C=CCOc1nc2c(c(=O)n(C)c(=O)n2C)n1Cc1c(Cl)cccc1Cl 0.413%
O=c1cc(-c2ccco2)nc(-c2cccs2)o1 6.68%
N#CCSc1nc2sc3c(c2c(=O)n1C1CCCCC1)CCCC3 -7.41%
CC(C)Cc1nc(N2CCCCC2)c(C#N)c2c1CCC2 28.8%
c1ccc(N2CCN(c3nc(NCc4ccco4)c4ccccc4n3)CC2)cc1 -16.8%
COc1ccc(-n2c(SCC(N)=O)nc3sc4c(c3c2=O)CCN(C)C4)cc1 -7.72%

Assay: Stat Signaling Pathway (AID 446);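 note: ME-180 cervical cancer cells given 40 pM IL-6 alongside compound; SIE-controlled beta-lactamase reporter measured as 460/530 nm FRET emission ratio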
Conditions: ME-180 SIE beta-lactamase reporter, IL-6 stimulated, 5 h; at 17.2 µM (top of the series) unless noted
Outline: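 ME-180 SIE-bla cells; overnight plating; cpd + IL-6 40 pM, 5 h, 37 C; LiveBLAzer 2.5 h RT; 460/530 nm emission ratio. Normalized to 300 pM IL-6 and 125 nM JAK inhibitor controls.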

activity, negative = inhibition, inactive:
O=C(c1cccs1)N1CCC(N2CCN(c3ccccc3)CC2)CC1 -2.08%
Cc1nc2c(c(=O)n1CC1CCCO1)c1nc3ccccc3nc1n2Cc1ccc2c(c1)OCO2 (stereo not given) -13.4%
O=c1[nH]c(=O)n(Cc2ccco2)c2c1C(C(F)(F)F)(C(F)(F)F)N=C(c1ccco1)N2 -26.4%
CSC1=Nc2sc3c(c2C2=NCCN12)CC(C)(C)OC3 14.3%
Cc1ccc(-n2c(=O)c3c4c(sc3n3c(C)nnc23)COC(C(C)C)C4)cc1 (stereo not given) -0.5%
CC1CCN(c2[nH]c(=S)c(C#N)c3c2CCCC3)CC1 -15.1%
CCCCc1c(O)nc(SCCN(C)C)n(-c2ccccc2)c1=O 2.07%
O=C1C=C(N2CCN(C3=CC(=O)CCC3)CC2)CCC1 13.1%
COC(=O)c1ccc(Oc2nc3ccccc3n3c(C)nnc23)cc1 4.74%
COCCCNC(=O)c1c(N)n(/N=C/c2ccccn2)c2nc3ccccc3nc12 -10.3%
CCCCOc1ccc(C(=O)OC2CC(C)N(C)CC2C)cc1 (stereo not given) 1.35%
COc1cccc(-c2nc(N3CCC(C)CC3)c3ccccc3n2)c1O 5.63%
C=CCn1c(=S)[nH]c2nc3c(cc2c1=O)CCCC3 -11.2%
CCSc1nc2sc3c(c2c2nnc(SCC(=O)NCc4ccco4)n12)CCCC3 -18.7%
COc1ccc(N2CCN(c3oc(COc4ccc(Cl)cc4)nc3C#N)CC2)cc1 11.6%
COC(=O)CN(c1nc(C)c(Cl)c(OC)n1)S(=O)(=O)c1ccc(C)cc1 3.43%
COc1ccc(CN(C#N)c2nc(SC)nc(N(C)C)n2)cc1 2.92%
Cc1nc(-c2cn[nH]c2)c2cc(C)oc2n1 -3.87%
C[C@]12CC[C@@H]3c4ccc(O)cc4C(=O)C[C@H]3[C@@H]1CC[C@@H]2O -2.37%
O=c1c2ccccc2[nH]c(=S)n1CCN1CCC(=C(c2ccc(F)cc2)c2ccc(F)cc2)CC1 -6.03%
CC1(C)Cc2nc(NCCCO)c(C#N)cc2CO1 7.31%
CCOC(=O)c1[nH]c2cc(OC)c(OC)cc2c1NC(=O)C(C)N1CCN(Cc2ccccc2)CC1 (stereo not given) -4.92%
CC(C)C(=O)N1CCN(c2nc(-c3ccccc3)c3c(c2C#N)CCCC3)CC1 -9.28%
CCN1CC2=C(OC(N)=C(C#N)C2c2ccccc2)/C(=C\c2ccccc2)C1 (stereo not given) -29.2%
CCOP(=O)(c1ccccc1)c1nc(-c2ccccc2C)oc1N1CCCCC1 (stereo not given) 0.694%
N#Cc1c(SCC(N)=O)nsc1SCc1ccc(Cl)cc1 -18%
O=c1c2c3c(sc2n2cnnc2n1Cc1ccccc1)CN(Cc1ccccc1)CC3 -0.303%
O=C(Nc1nc(NC(=O)c2ccco2)n(-c2ccccc2)n1)c1ccccc1 -22.6%
COc1cccc(NC(=O)C2CC(=O)n3cnnc3S2)c1 (stereo not given) -7.33%
C=CCSc1nnc2n(-c3ccccc3OC)c(=O)c3c4c(sc3n12)CCC4 6.42%
N#CC1=C(N)N(c2ccccc2)C(c2ccccc2)C1(C#N)C#N (stereo not given) -18.6%
Cc1ccc(OCC(=O)N2CCC(N3CCCCCC3)CC2)cc1 17.9%
CC(C)CNC(=O)c1c(N)n(/N=C/c2ccccn2)c2nc3ccccc3nc12 9.58%
CCC1CCCCN1c1nc(-c2cccc(OC)c2O)nc2ccccc12 (stereo not given) -4.92%
C=CCOc1nc2c(c(=O)n(C)c(=O)n2C)n1Cc1c(Cl)cccc1Cl 3.61%
O=c1cc(-c2ccco2)nc(-c2cccs2)o1 8.1%
N#CCSc1nc2sc3c(c2c(=O)n1C1CCCCC1)CCCC3 6.22%
CC(C)Cc1nc(N2CCCCC2)c(C#N)c2c1CCC2 9.01%
c1ccc(N2CCN(c3nc(NCc4ccco4)c4ccccc4n3)CC2)cc1 -28%
COc1ccc(-n2c(SCC(N)=O)nc3sc4c(c3c2=O)CCN(C)C4)cc1 2.19%
